# From PMC11006913
# Columns and labels:
# Assay in all cases: PBM; 200 nM protein, PBS
# Conditions in all cases: dsDNA, one strand shown
# PROP1 [1] = target: PROP1 (Homo sapiens, UniProt O75360 56-141)
# PROP1 [2] = target: PROP1 (Homo sapiens, UniProt O75360 56-141, R99H)
# PROP1 [3] = target: PROP1 (Homo sapiens, UniProt O75360 56-141, F88S)
# VAX1 [4] = target: VAX1 (Homo sapiens, UniProt Q5SQQ9 86-172)
# NKX3-2 [5] = target: NKX3-2 (Homo sapiens, UniProt P78367 192-278, P234S)
# NKX3-2 [6] = target: NKX3-2 (Homo sapiens, UniProt P78367 192-278)
# VAX1 [7] = target: VAX1 (Homo sapiens, UniProt Q5SQQ9 86-172, T142I)
# VAX1 [8] = target: VAX1 (Homo sapiens, UniProt Q5SQQ9 86-172, K157R)
# HOXD13 = HOXD13 (Homo sapiens, UniProt P35453 263-343, T313A)
# Sequence of HOXD13 (P35453 263-343 T313A): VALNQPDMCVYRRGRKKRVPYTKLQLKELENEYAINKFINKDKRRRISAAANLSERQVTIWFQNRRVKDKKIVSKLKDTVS
# Sequence of PROP1 (Homo sapiens, UniProt O75360 56-141, F88S) (O75360 56-141 F88S): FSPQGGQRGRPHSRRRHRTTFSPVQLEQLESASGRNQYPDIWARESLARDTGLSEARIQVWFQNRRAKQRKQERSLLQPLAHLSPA
# Sequence of VAX1 (Homo sapiens, UniProt Q5SQQ9 86-172, T142I) (Q5SQQ9 86-172 T142I): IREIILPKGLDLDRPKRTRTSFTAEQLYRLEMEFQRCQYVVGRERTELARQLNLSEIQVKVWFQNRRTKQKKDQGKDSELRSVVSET
# Sequence of VAX1 (Homo sapiens, UniProt Q5SQQ9 86-172, K157R) (Q5SQQ9 86-172 K157R): as the sequence (Q5SQQ9 86-172 T142I) above, with I57T, K72R counted along it
# Sequence of VAX1 (Homo sapiens, UniProt Q5SQQ9 86-172) (Q5SQQ9 86-172): as the sequence (Q5SQQ9 86-172 T142I) above, with I57T counted along it
# Sequence of PROP1 (Homo sapiens, UniProt O75360 56-141, R99H) (O75360 56-141 R99H): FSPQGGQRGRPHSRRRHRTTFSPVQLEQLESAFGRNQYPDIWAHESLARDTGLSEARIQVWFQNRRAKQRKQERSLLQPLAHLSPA
# Sequence of PROP1 (Homo sapiens, UniProt O75360 56-141) (O75360 56-141): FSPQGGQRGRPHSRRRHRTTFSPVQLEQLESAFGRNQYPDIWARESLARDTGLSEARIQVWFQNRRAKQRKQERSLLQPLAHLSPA
# Sequence of NKX3-2 (Homo sapiens, UniProt P78367 192-278) (P78367 192-278): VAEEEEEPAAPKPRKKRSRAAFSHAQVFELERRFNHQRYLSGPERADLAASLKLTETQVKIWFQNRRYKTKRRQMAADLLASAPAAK
# Sequence of NKX3-2 (Homo sapiens, UniProt P78367 192-278, P234S) (P78367 192-278 P234S): as the sequence (P78367 192-278) above, with P43S counted along it
sequence,measurement,setting,value
GGAGCAGA,binding signal,PROP1 [1],"6.75 upbm affinity estimate (log intensity, higher = more binding, comparable within an allelic series)"
same,binding signal,PROP1 [2],"6.89 upbm affinity estimate (log intensity, higher = more binding, comparable within an allelic series)"
same,binding signal,PROP1 [3],"6.82 upbm affinity estimate (log intensity, higher = more binding, comparable within an allelic series)"
AATGGGGC,binding signal,PROP1 [1],"8.17 upbm affinity estimate (log intensity, higher = more binding, comparable within an allelic series)"
same,binding signal,PROP1 [3],"7.05 upbm affinity estimate (log intensity, higher = more binding, comparable within an allelic series)"
GCATCTCC,binding signal,PROP1 [1],"6.85 upbm affinity estimate (log intensity, higher = more binding, comparable within an allelic series)"
same,binding signal,PROP1 [2],"6.93 upbm affinity estimate (log intensity, higher = more binding, comparable within an allelic series)"
same,binding signal,PROP1 [3],"6.57 upbm affinity estimate (log intensity, higher = more binding, comparable within an allelic series)"
AAATCATG,binding signal,PROP1 [1],"8.42 upbm affinity estimate (log intensity, higher = more binding, comparable within an allelic series)"
same,binding signal,PROP1 [3],"7.26 upbm affinity estimate (log intensity, higher = more binding, comparable within an allelic series)"
ATGACCAA,binding signal,PROP1 [1],"8.15 upbm affinity estimate (log intensity, higher = more binding, comparable within an allelic series)"
same,binding signal,PROP1 [3],"7.17 upbm affinity estimate (log intensity, higher = more binding, comparable within an allelic series)"
AGCTCCCG,binding signal,PROP1 [1],"6.72 upbm affinity estimate (log intensity, higher = more binding, comparable within an allelic series)"
same,binding signal,PROP1 [2],"6.63 upbm affinity estimate (log intensity, higher = more binding, comparable within an allelic series)"
same,binding signal,PROP1 [3],"6.46 upbm affinity estimate (log intensity, higher = more binding, comparable within an allelic series)"
AACTAAGC,binding signal,VAX1 [4],"9.21 upbm affinity estimate (log intensity, higher = more binding, comparable within an allelic series)"
CCCGGGAA,binding signal,PROP1 [1],"6.78 upbm affinity estimate (log intensity, higher = more binding, comparable within an allelic series)"
same,binding signal,PROP1 [2],"6.79 upbm affinity estimate (log intensity, higher = more binding, comparable within an allelic series)"
same,binding signal,PROP1 [3],"6.66 upbm affinity estimate (log intensity, higher = more binding, comparable within an allelic series)"
AGGCCAGG,binding signal,PROP1 [1],"6.77 upbm affinity estimate (log intensity, higher = more binding, comparable within an allelic series)"
same,binding signal,PROP1 [2],"6.97 upbm affinity estimate (log intensity, higher = more binding, comparable within an allelic series)"
same,binding signal,PROP1 [3],"6.49 upbm affinity estimate (log intensity, higher = more binding, comparable within an allelic series)"
AAGTTAAG,binding signal,PROP1 [1],"7.89 upbm affinity estimate (log intensity, higher = more binding, comparable within an allelic series)"
same,binding signal,PROP1 [3],"7.07 upbm affinity estimate (log intensity, higher = more binding, comparable within an allelic series)"
GCTAGACC,binding signal,PROP1 [1],"6.61 upbm affinity estimate (log intensity, higher = more binding, comparable within an allelic series)"
same,binding signal,PROP1 [2],"6.75 upbm affinity estimate (log intensity, higher = more binding, comparable within an allelic series)"
same,binding signal,PROP1 [3],"6.62 upbm affinity estimate (log intensity, higher = more binding, comparable within an allelic series)"
TACCCTAA,binding signal,PROP1 [1],"8.09 upbm affinity estimate (log intensity, higher = more binding, comparable within an allelic series)"
same,binding signal,PROP1 [3],"7.04 upbm affinity estimate (log intensity, higher = more binding, comparable within an allelic series)"
GCTCGGAC,binding signal,PROP1 [1],"6.55 upbm affinity estimate (log intensity, higher = more binding, comparable within an allelic series)"
same,binding signal,PROP1 [2],"6.66 upbm affinity estimate (log intensity, higher = more binding, comparable within an allelic series)"
same,binding signal,PROP1 [3],"6.68 upbm affinity estimate (log intensity, higher = more binding, comparable within an allelic series)"
CCGAGTTA,binding signal,PROP1 [1],"8.19 upbm affinity estimate (log intensity, higher = more binding, comparable within an allelic series)"
same,binding signal,PROP1 [3],"7.14 upbm affinity estimate (log intensity, higher = more binding, comparable within an allelic series)"
GGTAAATA,binding signal,PROP1 [1],"8.63 upbm affinity estimate (log intensity, higher = more binding, comparable within an allelic series)"
same,binding signal,PROP1 [2],"8.23 upbm affinity estimate (log intensity, higher = more binding, comparable within an allelic series)"
same,binding signal,PROP1 [3],"7.4 upbm affinity estimate (log intensity, higher = more binding, comparable within an allelic series)"
ATATTTGC,binding signal,PROP1 [1],"8.36 upbm affinity estimate (log intensity, higher = more binding, comparable within an allelic series)"
same,binding signal,PROP1 [2],"7.99 upbm affinity estimate (log intensity, higher = more binding, comparable within an allelic series)"
same,binding signal,PROP1 [3],"7.34 upbm affinity estimate (log intensity, higher = more binding, comparable within an allelic series)"
AAGTAGCT,binding signal,NKX3-2 [5],"11.8 upbm affinity estimate (log intensity, higher = more binding, comparable within an allelic series)"
same,binding signal,NKX3-2 [6],"11.9 upbm affinity estimate (log intensity, higher = more binding, comparable within an allelic series)"
CCGGCTTC,binding signal,VAX1 [4],"6.96 upbm affinity estimate (log intensity, higher = more binding, comparable within an allelic series)"
same,binding signal,VAX1 [7],"7.09 upbm affinity estimate (log intensity, higher = more binding, comparable within an allelic series)"
same,binding signal,VAX1 [8],"6.93 upbm affinity estimate (log intensity, higher = more binding, comparable within an allelic series)"
AAATTAGC,binding signal,VAX1 [4],"11.9 upbm affinity estimate (log intensity, higher = more binding, comparable within an allelic series)"
same,binding signal,VAX1 [7],"11.5 upbm affinity estimate (log intensity, higher = more binding, comparable within an allelic series)"
same,binding signal,VAX1 [8],"11.6 upbm affinity estimate (log intensity, higher = more binding, comparable within an allelic series)"
ACTAAAGA,binding signal,VAX1 [4],"9.49 upbm affinity estimate (log intensity, higher = more binding, comparable within an allelic series)"
same,binding signal,VAX1 [7],"9.21 upbm affinity estimate (log intensity, higher = more binding, comparable within an allelic series)"
same,binding signal,VAX1 [8],"9.23 upbm affinity estimate (log intensity, higher = more binding, comparable within an allelic series)"
ACTATTAA,binding signal,HOXD13,"11.6 upbm affinity estimate (log intensity, higher = more binding, comparable within an allelic series)"
ATTTATAA,binding signal,VAX1 [4],"10.7 upbm affinity estimate (log intensity, higher = more binding, comparable within an allelic series)"
same,binding signal,VAX1 [7],"10.5 upbm affinity estimate (log intensity, higher = more binding, comparable within an allelic series)"
same,binding signal,VAX1 [8],"10.4 upbm affinity estimate (log intensity, higher = more binding, comparable within an allelic series)"
CTCCGTGC,binding signal,VAX1 [4],"6.97 upbm affinity estimate (log intensity, higher = more binding, comparable within an allelic series)"
same,binding signal,VAX1 [7],"7.18 upbm affinity estimate (log intensity, higher = more binding, comparable within an allelic series)"
same,binding signal,VAX1 [8],"6.81 upbm affinity estimate (log intensity, higher = more binding, comparable within an allelic series)"
AGGCGGGA,binding signal,VAX1 [4],"6.99 upbm affinity estimate (log intensity, higher = more binding, comparable within an allelic series)"
same,binding signal,VAX1 [7],"7.2 upbm affinity estimate (log intensity, higher = more binding, comparable within an allelic series)"
same,binding signal,VAX1 [8],"7.24 upbm affinity estimate (log intensity, higher = more binding, comparable within an allelic series)"
ACAATAAT,binding signal,VAX1 [4],"11.2 upbm affinity estimate (log intensity, higher = more binding, comparable within an allelic series)"
same,binding signal,VAX1 [7],"11 upbm affinity estimate (log intensity, higher = more binding, comparable within an allelic series)"
same,binding signal,VAX1 [8],"10.9 upbm affinity estimate (log intensity, higher = more binding, comparable within an allelic series)"
GCGGAGAC,binding signal,VAX1 [4],"7.14 upbm affinity estimate (log intensity, higher = more binding, comparable within an allelic series)"
same,binding signal,VAX1 [7],"7.32 upbm affinity estimate (log intensity, higher = more binding, comparable within an allelic series)"
same,binding signal,VAX1 [8],"7.29 upbm affinity estimate (log intensity, higher = more binding, comparable within an allelic series)"
GGCTAAAC,binding signal,VAX1 [4],"9.05 upbm affinity estimate (log intensity, higher = more binding, comparable within an allelic series)"
same,binding signal,VAX1 [8],"8.95 upbm affinity estimate (log intensity, higher = more binding, comparable within an allelic series)"
CGAAGCAG,binding signal,VAX1 [4],"6.89 upbm affinity estimate (log intensity, higher = more binding, comparable within an allelic series)"
same,binding signal,VAX1 [7],"7.23 upbm affinity estimate (log intensity, higher = more binding, comparable within an allelic series)"
same,binding signal,VAX1 [8],"7.1 upbm affinity estimate (log intensity, higher = more binding, comparable within an allelic series)"
